Test results published in PubChem BioAssay AID1645860 (Buhrlage Lab, Dana-Farber Cancer Institute and Novartis …, 2021).
In all, about 47,000 compounds went through this assay and about 2,500 (5.3%) were called active. The entries come from a sample that favours actives as a whole. Values without a mark were called inactive. Rule as the data show it: active = inhibition above about 30%; inactive = the rest.

Molecular target: Ubiquitin carboxyl-terminal hydrolase 30 (Homo sapiens) (UniProt Q70CQ3)
Assay: blocks human USP30 ubiquitin-rhodamine cleavage (AID 1645860)
Details: purified USP30, Ub-rhodamine cleavage fluorescence; at 25 µM; stronger effect = higher value

Sequence of Ubiquitin carboxyl-terminal hydrolase 30 (Homo sapiens) (Q70CQ3 whole entry, looked up): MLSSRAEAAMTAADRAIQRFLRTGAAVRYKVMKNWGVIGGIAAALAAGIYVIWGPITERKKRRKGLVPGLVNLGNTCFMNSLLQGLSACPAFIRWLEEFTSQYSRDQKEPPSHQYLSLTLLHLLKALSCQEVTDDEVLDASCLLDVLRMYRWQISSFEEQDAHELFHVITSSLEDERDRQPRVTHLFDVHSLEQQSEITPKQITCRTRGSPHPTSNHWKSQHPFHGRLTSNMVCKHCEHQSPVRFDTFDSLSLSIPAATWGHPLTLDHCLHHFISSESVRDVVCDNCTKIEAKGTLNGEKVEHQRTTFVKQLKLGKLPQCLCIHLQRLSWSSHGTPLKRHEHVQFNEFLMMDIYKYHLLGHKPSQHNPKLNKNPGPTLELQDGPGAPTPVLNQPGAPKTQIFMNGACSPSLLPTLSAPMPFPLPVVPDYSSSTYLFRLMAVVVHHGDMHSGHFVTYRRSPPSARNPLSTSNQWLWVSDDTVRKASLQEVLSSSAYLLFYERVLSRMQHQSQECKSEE

Compound	inhibition
CN(C)c1ccc(CNC(=O)c2cc(CN3CCOCC3)on2)cc1	22%
O=C(C1CCOCC1)N1CCc2nc3ccccc3n2C(Cc2ccccc2)C1 (stereo unspecified)	8.3%
Cc1nc2cc(C(=O)NCc3ccccn3)ccc2n1-c1cccc(F)c1	0.251%
COc1ccc(CCNC(=O)c2ccc3ccccc3c2)cc1OC	-12.8%
CC(C)(C)C(=O)N1CCC2(COCc3cnc(NCc4ccco4)nc32)C1 (stereo unspecified)	2.12%
Cc1cc(=O)oc2c(C)c(OC(C)C(=O)NCc3ccncc3)ccc12 (stereo unspecified)	6.63%
O=C(CCCn1c(=O)c2ccccc2n(Cc2ccccc2F)c1=O)NC1CCCC1	15.8%
CC(=O)N1C[C@H]2C3(CCN(C(=O)c4cc(C)on4)CC3)CC[C@@]2(C(=O)N(C)C)C1	0.149%
c1ccc(-c2nccc(-c3ccc(-n4cncn4)cc3)n2)nc1	23.2%
CC(C)Cc1nc2sc3c(NCc4ccco4)ncnc3c2c2c1CCC2	-21.1%
O=C(Cc1ccccc1)N1CCc2[nH]nc(-c3ccc(F)cc3)c2C1	-4.25%
Cc1cnc(C(=O)N2CCC3(CC2)CC(OCC2CC2)CO3)cn1 (stereo unspecified)	-3.6%
COC(=O)c1ccc(C2c3[nH]c4ccccc4c3C[C@H]3C(=O)N(CC4CCCO4)CC(=O)N23)cc1 (stereo partly specified)	-26.4%
O=C(Nc1ccc(Cl)cc1)C1C2C=CC3(O2)C1C(=O)N(CCc1ccccc1Cl)C3C(=O)NC1CCCCC1 (stereo unspecified)	29.8%
CC(C)CN1[C@H]2CCN(C(=O)c3ccccc3)CC[C@@H]2Oc2ccccc2S1(=O)=O	16.5%
CCN(CC)S(=O)(=O)c1ccc(C(=O)Nc2sc(C)c(C)c2C(N)=O)cc1	36.2% (active)
Cc1cc2c(cc1S(=O)(=O)N1CCC(C(=O)N(C)Cc3ccco3)CC1)OCC(=O)N2	26.1%
Nn1c(SCC(=O)Nc2ccccc2F)nnc1-c1n[nH]c2c1CCC2	-0.125%
Cc1ccccc1-c1nc(-c2cccc(OCC(=O)N3CCOCC3)c2)no1	44.8% (active)
c1ccc(Cn2nnc3c(N4CCCCC4)ncnc32)cc1	3.44%
CCN1CCN(c2ccc(NC(=O)c3cccc(C)c3)cn2)C1=O	-23.3%
CC1(C)Cc2nc(-c3ccccc3)nc(SCC(=O)Nc3cccc4ccccc34)c2CO1	-6.78%
COc1ccc(-c2noc(-c3cccc(OCC(=O)NC(C)C)c3)n2)cc1	-1.09%

Compound	inhibition
CCOc1ccc(S(=O)(=O)N2CCCCC2)cc1NC(=O)c1ccc(C#N)cc1	11.5%
Clc1cc2nc(N3CCN(c4ccccn4)CC3)c3nncn3c2cc1Cl	36.4% (active)
O=C(Nc1ccccc1F)NC1CCCN(c2cc(-c3ccncc3)[nH]n2)C1 (stereo unspecified)	34.3% (active)
Cc1ccccc1-c1nc(-c2cn(CC(=O)Nc3ccccc3)cn2)no1	-44.4%
CC1CCCN(C(=O)c2cc(S(=O)(=O)N3CCCCC3)ccc2Cl)C1 (stereo unspecified)	8.5%
O=C(Cn1cc(SCc2cccc(F)c2)c2ccccc21)N1CCCCCC1	35.3% (active)
Cc1ccc(Nc2nc(C(=O)NCCN3CCCCC3C)cc3occc23)cc1Cl (stereo unspecified)	-102%
O=C(c1ccccc1Cl)N1CCc2c([nH]c3ccccc23)C1c1ccc2c(c1)OCO2 (stereo unspecified)	-14.6%
Cc1cccc(CC(=O)Nc2c(C)nc3ccccn3c2=O)c1	7.29%
O=C1CNC(=O)N1CC(O)Cn1c2ccc(Br)cc2c2cc(Br)ccc21 (stereo unspecified)	6.98%
O=C(O)/C(=C\c1ccc(Br)cc1)NC(=O)c1ccco1	-0.242%
Cn1ncc2c1CCCN(C(=O)Cc1ccccc1F)C2	10.7%
Cc1cc2oc(C(=O)Nc3ccc4c(c3)NC(=O)CO4)c(C)c2cc1Cl	19.5%
Cc1ccc(C)c(N2CCN(c3nc4ccc(Cl)cc4nc3-n3nc(C)cc3C)CC2)c1	-8.16%
COc1ccc(S(=O)(=O)N(C(=O)c2ccccc2)c2ccc3oc4c(c3c2)CCCC4)cc1	-10.1%
COc1ccc(CNC(=O)c2ccccc2N2C(=O)N3CCc4c([nH]c5ccccc45)[C@@]3(C)C2=O)cc1	41.7% (active)
Cc1cnc(N2CCC3(CC(=O)N(c4cccnc4)C3)C2)nc1 (stereo unspecified)	-20.9%
O=C(Nc1cc(C(F)(F)F)ccc1-n1cnc2ccccc21)c1ccc(S(=O)(=O)N2CCCCC2)cc1	32.6% (active)
Cc1noc(C)c1CC(=O)N1CCN(S(=O)(=O)c2ccc(C3CCCCC3)cc2)CC1	29.4%
COc1ccc(CCNCc2c(C(=O)O)n(Cc3ccc(Cl)cc3)c3ccccc23)c(OC)c1OC	18.6%
COCCn1cnc2c(-c3ccccc3)cn(CC(=O)NCc3ccc(F)cc3)c2c1=O	-1.66%
O=c1c2cnc(N3CCOCC3)nc2ccn1CCc1ccccc1	12.9%
COc1ccc(C2=NC3(CCN(Cc4cccc(F)c4)CC3)NC2=O)cc1	-23.4%

Compound	inhibition
c1cc(CNCc2ccc3c(c2)OCO3)ccn1	0.888%
CCn1c2ccccc2n2c(S(=O)(=O)Cc3ccccc3)nnc12	5.02%
COc1cc(OC)cc(-c2nnc(NC(=O)c3ccc([N+](=O)[O-])o3)o2)c1	40.1% (active)
Cc1sc2nc(C3CC3)n(C3CCN(C(=O)C(C)C)CC3)c(=O)c2c1C	18.3%
O=C(NCCc1ccccc1)c1ccc2c(=O)n(Cc3ccco3)c(=O)n(Cc3cccc([N+](=O)[O-])c3)c2c1	66.4% (active)
O=C(CN(c1ccc(Cl)cc1Cl)S(=O)(=O)c1ccccc1)NCc1ccncc1	2.13%
CCC(=O)N1CCc2cc(S(=O)(=O)NC(Cc3ccccc3)C(=O)Nc3ccccc3OC)ccc21 (stereo unspecified)	-0.729%
CC1(C)Cc2c(c(-c3ccco3)nc3sc4c(SCCCc5ccccc5)ncnc4c23)CO1	11.9%
CCOc1ccc(C(=O)C[n+]2cc(-c3ccccc3)n3c2CCC3)cc1	30.3% (active)
C/C(=C(\NC(=O)c1ccccc1)C(=O)NCc1ccccc1)c1ccc(C)cc1	-4.27%
O=C(O)C[C@@H]1CCN(C(=O)C2CCCCC2)C[C@@H]1CC1=NCCc2ccccc21	-65%
Cc1ccc(CNC(=O)c2cc(=O)nc3sc(N4CCCC(C)C4)nn23)cc1 (stereo unspecified)	30.1% (active)
COc1ccc(-c2nc(-c3nnn(Cc4cccc(F)c4)c3C)no2)cc1	8.22%
COCCSc1ccc(-c2cccnc2)nn1	1.49%
O=c1c2cnc(N3CCCCC3)nc2ccn1Cc1cccnc1	1.8%
CN1CCOc2cc(S(=O)(=O)N(C)Cc3ccccc3)ccc21	29.5%
Cc1ccc(C(=O)N2CCC3(CC2)CCN(c2cnn(C)c2)C3=O)cc1	17.1%
COc1ccc(CC(=O)Nc2ccc3c(c2)CN(C(=O)c2ccco2)CC3)cc1	19.1%
CCc1nnc(NC(=O)c2cc(-c3ccc(C)c(C)c3O)n[nH]2)s1	17.9%
CC(=O)N1C[C@H]2C3(CCN(C(=O)c4ccccc4)CC3)CC[C@@]2(C(=O)N(C)C)C1	25.8%
CC(CCc1ccccc1)NCc1c(C(=O)O)n(Cc2ccccc2F)c2ccccc12 (stereo unspecified)	33.3% (active)
C=C1CCC2[C@](C)(CCC[C@]2(C)C(=O)OC)[C@H]1CCc1ccoc1/C=C/C(=O)O (stereo partly specified)	61.8% (active)
CCN1CCN(S(=O)(=O)c2ccc3c(c2)CC(C)N3C(=O)C2CC2)CC1 (stereo unspecified)	2.83%

Compound	inhibition
COc1ccc(-n2c(SCC(=O)OC(C)C)nnc2-c2ccccn2)cc1	16.8%
O=C(COc1ccc2oc3c(c2c1)CCCC3)Nc1ccccn1	48.3% (active)
CNC(=O)NC1CCN(c2nc3cccnc3n(Cc3ccc(C)cc3)c2=O)CC1	-0.331%
COc1cc(O)ccc1CN1CCCC12Cc1ccccc1CNC2=O (stereo unspecified)	-28%
COc1ccc(CNC(=O)c2cccc3cccnc23)cc1	-9.33%
O=C(c1nc(-c2cnccn2)no1)N1CCN(c2ccccc2F)CC1	-11.4%
CC(NC(=O)c1ccc(S(=O)(=O)Nc2ccccc2)cc1)c1ccc(S(N)(=O)=O)cc1 (stereo unspecified)	11.3%
O=C(C1CCCN(S(=O)(=O)c2ccc(Cl)cc2)C1)N1CCOCC1 (stereo unspecified)	25.3%
CSCC[C@H](NC(=O)N1CCn2c1nc1ccccc12)C(=O)NCc1ccc2c(c1)OCO2	43.3% (active)
Cc1ccc(CNC(=O)CCC(=O)N2Cc3cccn3-c3ccccc32)cc1	-82.9%
CSc1cccc(NC(=O)COc2ccc(C(=O)c3ccccc3)cc2)c1	-4.48%
Cc1cccc(-c2cnc(C(O)c3ccc4c(c3)OCO4)[nH]2)c1 (stereo unspecified)	-30.9%
Cc1nnc(OCC(=O)Nc2ccc(OC(F)(F)F)cc2)c2ccccc12	64.8% (active)
O=C(Nc1nnc(-c2cccc([N+](=O)[O-])c2)o1)C1CCN(S(=O)(=O)c2ccc3c(c2)CCC3)CC1	40.6% (active)
O=c1c2cnc(N3CCCC3)nc2ccn1-c1ccccc1	31% (active)
COc1ccc(CC(=O)Nc2cnc(-c3ccccc3)nc2)cc1	-102%
COc1ccc2ncc(S(=O)(=O)c3ccccc3)c(Nc3ccc(F)cc3)c2c1	38.4% (active)
O=C(NCc1ccccc1F)c1nnn(-c2ccccc2)n1	14.4%
CSCc1cc(N2CCOCC2)nc(-c2ccccn2)n1	23.5%
CCCOc1ccc(CNC(=O)C2CCCN(c3nnc(N4CCCC4=O)s3)C2)cc1 (stereo unspecified)	5.69%
COc1ccc(CCNC(=O)[C@@H](NC(=O)[C@@H]2Cc3c([nH]c4ccccc34)C3c4ccccc4C(=O)N32)C(C)C)cc1 (stereo partly specified)	-104%
Cc1ccccc1CC(=O)Nc1ccc(-n2ccnc2C)nc1	-47.4%
